Rows were chosen to be rich in hits. Some 4% of all compounds tested hit in one or more screens of this group.
KCC2 mod = KCC2 cotransporter modulators, thallium flux, primary screen, cell-based, HEK293 KCC2, FluoZin-2 fluorescence, MLSMR; KCC2 cells, thallium flux FluoZin-2 fluorescence; B-score of Tl+ flux slope (higher = more flux/activation; lower = inhibition) at 10 µM; 190,000 tested, 2.2% active;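 active = thallium flux slope and its plate-corrected score both differing from the plate sample mean at a set confidence after two filtering rounds, in either direction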;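 also: slope of fluorescence scaled to starting intensity during 10 to 20 s after thallium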
Arbovirus anti = antivirals against arbovirus infection, primary screen, cell-based, full library, 10K replicate subset; arbovirus infection cell-based antiviral screen; inhibition, % at 10 µM; 200,000 tested, 0.37% active; in the data active = inhibition above about 30%
Measles CPE = compounds protecting cells from measles virus cytopathic effect, primary screen, measles RdRp inhibitor project, single point, MLSMR library, absorbance | protection (pct of control), % at 4 µM | 140,000 tested, 1.5% active | Measles virus-infected cells, CPE protection; in the data active = protection mostly above about 24%, no sharp cut-off; inactive = mostly below about 26%
HSV replic up = enhancers of HSV replication in host cells, fold increase, host cell viability. HSV replication augmentation in cells. maximum fold increase. 220,000 tested, 0.005% active. AID 1956, 2009; in the data active = maximum fold increase above about 1.5; inconclusive = no clear call, values can overlap the other calls; tested in PC3 cells
ROMK primary = ROMK potassium channel modulators, primary screen, cell-based, thallium flux, MLSMR library; B-score at 10 µM; ATP-sensitive inward rectifier potassium channel 1 (Homo sapiens), P48048; 130,000 tested, 2% active; Tet-inducible ROMK, thallium flux fluorescence; actives lie on both sides; AID 1918, 2009;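 active = signal ratio slope over the read window, or its plate-corrected B-score, at least 3 SD from the plate mean, either direction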;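 also: B-score of the F/F0 ratio slope over 7 to 12 s after thallium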
ROMK retest = ROMK channel modulator hit retest, confirmation, cell-based, thallium flux, duplicate, resupplied hits; shares compounds with ROMK primary; fluorescence ratio; hits give low values; normalized thallium flux (F/F0 slope) at 10 µM; 3,000 tested, 54% active;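 active = Flux at 10 µM at least 3 SD below or above vehicle control mean in one or both replicates; inconclusive = no clear call, values can overlap the other calls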
Of the large screens only hits and unclear results are named; the others gave an inactive call (follow-up assays come after a bar, where shown).

CCCn1c(=N)n(CC(O)COc2cccc(C)c2)c2ccccc21 (stereo unspecified)	ROMK primary -3.4 (no result: KCC2 mod) | ROMK retest 0.051
Cc1cccc(NC(=O)CSc2nnc(CSc3nc(C)cc(C)n3)o2)c1	none (no result: ROMK primary)
COc1ccc(/C(C)=C2\SC(=S)N(CCC(=O)O)C2=O)cc1	ROMK primary 3.1 (no result: KCC2 mod) | ROMK retest inactive
Cc1ccc(-n2c(C)c([N+](=O)[O-])c3ccc(O)c(CN(C)C)c32)cc1	ROMK primary -5.31 (no result: KCC2 mod) | ROMK retest 0.0485
COc1ccc(S(=O)(=O)N(C)CC(=O)NCCC2=CCCCC2)cc1	none (no result: ROMK primary) | ROMK retest 0.069
Cc1cc2nc(SCC(=O)Nc3ccccc3C(=O)O)[nH]c2cc1C	none (no result: Measles CPE)
N#Cc1cn(Cc2ccncc2)c(=O)[nH]c1=O	none (no result: Measles CPE)
CC(=O)c1ccc(N(C(=O)CS(=O)CC(=O)Nc2ccc(F)cc2)C(C(=O)NC2CCCCC2)c2cccs2)cc1 (stereo unspecified)	ROMK primary -3.3 | ROMK retest inactive
COc1cc(CNc2ccc(N3CCCC3)cc2)cc(Cl)c1OC	ROMK primary 4 (no result: Measles CPE) | ROMK retest inactive
CC1(c2nnc(-c3ccc(F)cc3)o2)CC(c2ccncc2)=NO1 (stereo unspecified)	none (no result: KCC2 mod, Arbovirus anti, Measles CPE, ROMK primary)
O=S(=O)(Nc1cccc2nsnc12)c1ccccc1	none (no result: ROMK primary)
COc1ccc(/C=N/NC(=O)c2csc(-n3nc(C)cc3C(F)(F)F)n2)cc1	none (no result: ROMK primary) | ROMK retest inactive
Cc1ccc(S(=O)(=O)N2CCC(=O)N(C(COCc3ccc(Cl)c(Cl)c3)Cc3ccccc3)CC2)cc1 (stereo unspecified)	ROMK primary -4.74 | ROMK retest 0.0615
Cc1cccc(C(=O)N2CCC(=O)N(C(COCc3cccc(Cl)c3)Cc3ccccc3)CC2)c1 (stereo unspecified)	ROMK primary -3.7 | ROMK retest 0.056
CC(C)(C)[C@H]1C=C(C(N)=O)O[C@@H](OCc2ccc(CO)cc2)C1	none (no result: Measles CPE, ROMK primary)
Cc1ccc(C(=O)N/C(=C\c2ccc(-c3ccc([N+](=O)[O-])cc3)o2)C(=O)NC2CCS(=O)(=O)C2)cc1 (stereo unspecified)	HSV replic up inconclusive (no result: ROMK primary) | ROMK retest 0.047
Cc1ccc(C(c2nnnn2C(C)(C)C)N2CCN(C3CCCC3)CC2)cc1 (stereo unspecified)	ROMK primary -5 | ROMK retest inactive
COc1ccc(S(=O)(=O)NCCSCc2ccco2)cc1C	none (no result: ROMK primary)
CCc1cc2c(=O)c(-c3cscn3)coc2cc1O	ROMK primary 2.52 (no result: HSV replic up) | ROMK retest inactive
O=C(O)c1ccc(N2C(=O)c3ccc(C(=O)c4cccc([N+](=O)[O-])c4)cc3C2=O)cc1	ROMK primary 2.2 (no result: Measles CPE) | ROMK retest inactive
Cc1ccc(-c2cccc(CN3CCN(C4CCN(C(C)C)CC4)C(CCO)C3)c2)o1 (stereo unspecified)	none (no result: Measles CPE)
Cc1ccc(SC(C)c2nc(-c3ccncc3)no2)cc1 (stereo unspecified)	ROMK primary -3.1 | ROMK retest 0.067
CN(CCc1cn[nH]c1)Cc1nc(Cc2ccccc2)no1	none (no result: Measles CPE)
Cc1ccccc1OCCc1c(C)[nH]c(=S)[nH]c1=O	ROMK primary 1.7 (no result: Measles CPE) | ROMK retest inactive
COc1ccc(CNC(=O)COC(=O)c2ccc(F)c(S(=O)(=O)N3CCCCC3)c2)cc1OC	none (no result: Arbovirus anti, Measles CPE, ROMK primary)
CC(C)(C)n1nnnc1C(c1ccncc1)N1CCN(C2CCCCC2)CC1 (stereo unspecified)	none (no result: ROMK primary)
O=C(O)c1ccc2c(c1)C(=O)N(c1cccc(S(=O)(=O)Nc3cccc(C(F)(F)F)c3)c1)C2=O	none (no result: Measles CPE)
CS(=O)(=O)N1CCc2cc(-c3csc(NC(=O)Cc4cccs4)n3)ccc21	Measles CPE 101 (no result: ROMK primary) | ROMK retest 0.068
CS(=O)(=O)N(CC(=O)N1CCOCC1)c1ccc2c(c1)OCO2	none (no result: ROMK primary)
Cc1ccc(C(C(=O)NC2CCCCC2)N(C(=O)Cc2c[nH]c3ccccc23)c2ccccc2C)o1 (stereo unspecified)	none
COc1ccc(-c2nnc3n2-c2ccccc2SC3)cc1OC	none (no result: KCC2 mod)
CC(OC(=O)C1=Cc2ccccc2OC1)C(=O)NCc1ccco1 (stereo unspecified)	none (no result: Measles CPE)
O=C(NC1=NCCS1)C12CC3CC(C1)CC(C(=O)NC1=NCCS1)(C3)C2	none
Cc1nc2c(C(=O)NCc3ccc4c(c3)OCO4)cnn2c(C)c1Cc1ccc(F)cc1Cl	none (no result: ROMK primary)
O=C(N/C(=C\c1ccc(Cl)cc1)C(=O)N1CCOCC1)c1ccc([N+](=O)[O-])cc1	none (no result: Measles CPE)
COc1ccc(S(=O)(=O)N(CC(=O)NC(C)C)Cc2ccccc2)cc1	none (no result: KCC2 mod)
O=S(=O)(c1ccc(Oc2ccc(Cl)cc2)c(S(=O)(=O)N2CCCCC2)c1)N1CCCCC1	Arbovirus anti 38 (no result: ROMK primary) | ROMK retest 0.064
COC(=O)c1ccc2c(c1)C(C)(C)C(/C=C/c1ccc(OC)c(OC)c1OC)=[N+]2C	none (no result: ROMK primary) | ROMK retest 0.058
O=C(c1cccc(Cl)c1)N1CCC(=O)N(C(CO)Cc2ccccc2)CC1 (stereo unspecified)	none (no result: KCC2 mod, Arbovirus anti, Measles CPE, ROMK primary)
COc1ccccc1C(=O)c1cc2ccc(O)cc2oc1=O	none (no result: Measles CPE, ROMK primary)
CCCCn1c(=N)n(CC(O)COc2ccccc2)c2ccccc21 (stereo unspecified)	ROMK primary -3.7 | ROMK retest inconclusive
CCN(CC)c1ccc(CN2CCC(C(=O)NCc3ccc(C)cc3)CC2)cc1	none (no result: Measles CPE)
Cc1cc(/C=N/NC(=O)c2cccc(F)c2)c(C)n1-c1ccccc1	ROMK primary 4.8 (no result: Measles CPE) | ROMK retest inactive
Cc1ccc(S(=O)(=O)N2CCC(=O)N(C(COCc3ccc(C(F)(F)F)cc3)Cc3ccccc3)CC2)cc1 (stereo unspecified)	ROMK primary -6.66 | ROMK retest inactive
CN(C)S(=O)(=O)c1ccc(C(=O)Nc2nnc(-c3cccs3)o2)cc1	none (no result: Measles CPE)
COC(=O)c1[nH]c2ccc(Cl)cc2c1NC(=O)C1CC1	none (no result: KCC2 mod, HSV replic up, ROMK primary) | ROMK retest inactive
CCOC(=O)c1c(C)n(-c2ccc(C)cc2)c2ccc(OCC(O)CNCCCO)cc12 (stereo unspecified)	ROMK primary -3.6 (no result: Measles CPE) | ROMK retest 0.053
COCCNC(=O)CSc1cc(=O)n(C)c2cc(Cl)ccc12	ROMK primary -9.8 (no result: Measles CPE) | ROMK retest inactive
CC(=O)N1CCC(N(CCN2CCOCC2)C(=S)Nc2ccc(C)cc2C)CC1	none (no result: Measles CPE)
COc1ccc(NC(=O)c2sc3nc(Cc4ccccc4)cc(C(F)(F)F)c3c2N)cc1OC	none (no result: ROMK primary)
CC(C)c1ccccc1NC(=O)c1cnccn1	none (no result: KCC2 mod, ROMK primary)
COc1cc(C)c(Cl)c(C)c1S(=O)(=O)NC1CC(C)(C)NC(C)(C)C1	ROMK primary -2.6 (no result: Measles CPE) | ROMK retest 0.053
Cc1ccc(OCC(O)Cn2c3ccccc3c3ccccc32)cc1 (stereo unspecified)	none (no result: KCC2 mod, ROMK primary)
CCn1c(Cc2ccccc2)nnc1SCC(=O)Nc1ccccc1O	none (no result: Measles CPE)
Clc1ccc(Oc2cnc3ccccc3n2)cc1	none (no result: ROMK primary)

Assay outcomes: PubChem, several laboratories
